Source: PubChem BioAssay (Tox21)
Results filed as inconclusive are left out. Where a call stands in place of a potency, no number is given. The source holds several records for some structures; these can differ, active in one and inactive in another. A number with no mark means an inactive call. Calls of active or inactive are those of the source. The call rests on the fitted dose curve; in most records, active means well fitted cell-killing curve with a large enough effect in the repeat runs; inconclusive means weak or mixed curves, or effect the other way; inactive means no such curve, though single readings can be large or run the other way.

Test: qHTS assay to identify small molecule antagonists of the progesterone receptor (PR) signaling pathway - cell viability counter screen (AID 1346798); further: nearly all actives have a fitted effect of over 50% in size
Conditions: PR-UAS-bla HEK293T viability, CellTiter-Glo luminescence, 16 h; series mostly up to 92.4 µM
Text: National Center for Advancing Translational Sciences [NCATS]
NIH Chemical Genomics Center [NCGC]
U.S. Environmental Protection Agency [EPA]
National Institutes of Environmental Health Sciences [NIEHS]
National Toxicology Program [NTP]
U.S. Food and Drug Administration [FDA]
Progesterone receptor (PR), a nuclear hormone receptor, plays an important role in development, metabolic homeostasis and reproduction. It is activated by the steroid hormone progesterone. Endocrine disrupting chemicals (EDCs) and their interactions with steroid hormone receptors like PR causes disruption of normal endocrine function. To identify the compounds that inhibit PR signaling, a PR-UAS-bla GripTite cell line i.e. PR-UAS-bla HEK293T (Invitrogen, Carlsbad, CA, USA) containing a beta-lactamase reporter gene under the control of an UAS response element was used to screen Tox21 10K compound library. The cytotoxicity of the Tox21 compound library against the PR-bla cell line was tested in parallel by measuring the cell viability using CellTiter-Glo assay in the same wells.
Tox21 Assay Protocol Summary:
PR-UAS-bla HEK293T cells were dispensed at 3,000 cells/4 uL of assay medium containing 2% charcoal stripped FBS per well into black wall/clear-bottom 1536-well plates using a Multidrop Combi (ThermoFisher Scientific, Waltham, MA) dispenser. After the assay plates were incubated at a 37C and 5% CO2 for 4 hr, 23 nL of compounds dissolved in DMSO, positive controls or DMSO only was transferred to the assay plate by a Pintool station (Kalypsys, San Diego, CA), followed by addition of 1 uL of R5020 in assay medium using a Flying Reagent Dispenser (FRD, Aurora Discovery, San Diego, CA). The plates were incubated at 37C and 5% CO2 for 16 hr. Then 1 uL of LiveBLAzer B/G FRET substrate was added using a Flying Reagent Dispenser, the plates were incubated at room temperature for 2 hours, and fluorescence intensity was measured by an Envision plate reader (PerkinElmer, Shelton, CT). For cell viability readout that measures cytotoxicity, 4 uL/well of CellTiter-Glo reagent was added into the assay plates using a FRD. After 30 min incubation at room temperature, the luminescence intensity in the plates was measured using a ViewLux (PerkinElmer) plate reader.
Potency means the concentration at half of the fitted maximal effect.

| SMILES | Potency | activity change, negative = cytotoxicity |
| --- | --- | --- |
| Cc1ccc(C)c(O)c1C | inactive | – |
| Cc1ncc[nH]1 | inactive | – |
| CC(=O)O[C@]1(C(C)=O)CC[C@H]2[C@@H]3C=C(Cl)C4=CC(=O)[C@@H]5C[C@@H]5[C@]4(C)[C@H]3CC[C@@]21C | inactive | – |
| COc1ccccc1/C=C/C=O | inactive | – |
| CCCc1c(OCCCCc2nn[nH]n2)ccc(C(C)=O)c1O | inactive | – |
| CCCCC/C=C/C=C/C=O | inactive | – |
| NC=O | inactive | – |
| OC(CCl)CCl | inactive | – |
| Cc1cccc([N+](=O)[O-])c1C | inactive | – |
| C#C[C@]1(O)CC[C@H]2[C@@H]3CCc4cc(OC)ccc4[C@H]3CC[C@@]21C | inactive | – |
| CCC(C)CO (stereo not given) | inactive | – |
| C=C(C)C1CC=C(C)CC1 (stereo not given) | inactive | – |
| Oc1ccc(O)cc1 | inactive | – |
| COc1ccc(OC)c(C(O)CNC(=O)CN)c1 (stereo not given) | inactive | – |
| CCCCOCCOCCOCCO | inactive | – |
| Nc1ncnc2nc[nH]c12 | inactive | – |
| COC(=O)CCC(=O)OC | inactive | – |
| CC(=O)CC/C=C(\C)CCC=C(C)C | inactive | – |
| c1ccncc1 | inactive | – |
| C[Si](C)(C)O[Si](C)(C)C | inactive | – |

| SMILES | Potency | activity change, negative = cytotoxicity |
| --- | --- | --- |
| Clc1nc(Cl)c(Cl)c(Cl)c1Cl | inactive | – |
| CCCCC(CC)COP(=O)(OCC(CC)CCCC)OCC(CC)CCCC (stereo not given) | inactive | – |
| Cc1[nH]c(=O)c(C#N)cc1-c1ccncc1 | inactive | – |
| CCCC(=O)O | inactive | – |
| Nc1ccc(Cl)cc1Cl | inactive | – |
| c1ccc2sc(SSN3CCOCC3)nc2c1 | inactive | – |
| CN1C(C(=O)Nc2ccccn2)=C(O)c2ccccc2S1(=O)=O | inactive | – |
| c1ccc2c(c1)Oc1ccccc1S2 | inactive | – |
| CCOCCOCCO | inactive | – |
| Nc1ccc(S(=O)(=O)Nc2cnc3ccccc3n2)cc1 | inactive | – |
| O=C(c1ccccc1)c1ccccc1O | inactive | – |
| Cc1ccc2c(n1)Oc1ccc(C(C)C(=O)OCC(=O)N(C)C)cc1C2 (stereo not given) | inactive | – |
| COc1c(Cl)c(Cl)c(Cl)c(Cl)c1Cl | inactive | – |
| O=C(OCc1ccccc1)c1ccccc1O | inactive | – |
| O=C=Nc1ccc(Cc2ccc(N=C=O)cc2)cc1 | inactive | – |
| O=C(/C=C/C=C/c1ccc2c(c1)OCO2)N1CCCCC1 | inactive | – |
| OC[C@H]1O[C@@H]2O[C@H]3[C@H](O)[C@@H](O)[C@@H](O[C@H]4[C@H](O)[C@@H](O)[C@@H](O[C@H]5[C@H](O)[C@@H](O)[C@@H](O[C@H]6[C@H](O)[C@@H](O)[C@@H](O[C@H]7[C@H](O)[C@@H](O)[C@@H](O[C@H]8[C@H](O)[C@@H](O)[C@@H](O[C@H]1[C@H](O)[C@H]2O)O[C@@H]8CO)O[C@@H]7CO)O[C@@H]6CO)O[C@@H]5CO)O[C@@H]4CO)O[C@@H]3CO | inactive | – |
| O=C(Nc1ccc([N+](=O)[O-])cc1Cl)c1cc(Cl)ccc1O | 30.6 µM (active) | -2.12% [at 18.9 µM] |
| C#C[C@]1(O)CC[C@H]2[C@@H]3CCC4=Cc5oncc5C[C@]4(C)[C@H]3CC[C@@]21C | 38.6 µM (active) | – |
